Assay [1] can be described thus: ACEA_AR_agonist_AUC_viability: ACEA Biosciences xCELLigence Real-Time Cell Analysis on Androgen Receptor Agonism for Viability (AID 2283775).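 As to AC50: viability read 80 hours after compound addition.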 Summed up: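 Real-time impedance tracking of 22Rv1 growth, readings every 5 min for 5 h then hourly; area-under-curve viability endpoint at 80 hours, relative to DMSO. Compounds at eight concentrations, 1:4 steps, top 100 uM, n = 2.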

A short description of assay [2]: ACEA_AR_antagonist_AUC_viability: ACEA Biosciences xCELLigence Real-Time Cell Analysis on Androgen Receptor Antagonism for Viability (AID 2283776).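 Also: 22Rv1 human prostate cancer cells growing on impedance electrode plates; hits lower the growth signal relative to DMSO meaning cytotoxicity.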 The method in brief: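 22Rv1 prostate cells, continuous dosing up to 100 uM final (0.5% DMSO max), duplicate plates. Growth measured by impedance; AUC at 80 h, loss of signal vs DMSO.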
Assay [3] in a line: ACEA_ER_AUC_viability: ACEA Biosciences xCELLigence Real-Time Cell Analysis on Estrogen Receptor Agonism for Viability (AID 2283782).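 Also: continuous compound exposure with impedance area under curve over 80 h; hit means loss of impedance signal meaning reduced cell growth or viability.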 Summed up: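 T-47D; phenol red-free RPMI1640 + 10% CS-FBS; 8 conc., 1:4 serial, max 100 uM final, ≤0.5% DMSO; n = 2; continuous exposure; impedance monitored to 80 h post-dose; AUC vs DMSO.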
Assay [4] addresses Luciferin 4-monooxygenase (Photinus pyralis) (UniProt P08659). The assay is described as follows: CCTE_Simmons_QuantiLum_inhib_2: CCTE's Firefly Luciferase Inhibition Assay, Simmons Lab (AID 2283767).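 As to AC50: potency for inhibitors that lower luciferase luminescence relative to DMSO.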 The method in brief: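 Cell-free recombinant firefly luciferase (5 ng/well) in 200mM potassium phosphate with 1 mg/ml BSA, 30 min at 37C with 8 concentrations from 5 nM to 87.5 uM [final], 0.5% DMSO. Luminescence read after D-luciferin (150uM)/dATP (147uM) reagent injection, pH 7.8; triplicates.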

The target of assay [5] is zebrafish Estrogen Receptor (ESR1), esr1 (gene 259252) (UniProt P57717). The assay is described as follows: ATG_zfER1_XSP1: Attagene TRANS-FACTORIAL Multi-Species (XSP1) HepG2 Assay for zebrafish Estrogen Receptor (ESR1) (AID 2283772). Summed up:
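Transfect HepG2 with GAL4-UAS multi-reporter constructs; treat 24 h (medium carries 3 nM 6-alpha-fluorotestosterone); extract RNA, reverse-transcribe, PCR-amplify, FAM-label, digest with HpaI; resolve by capillary electrophoresis and compare against DMSO baseline.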

The subject of assay [6] is zebrafish Estrogen Receptor (ESR2B), gene 317733. The assay is described as follows: ATG_zfER2b_XSP1: Attagene TRANS-FACTORIAL Multi-Species (XSP1) HepG2 Assay for zebrafish Estrogen Receptor (ESR2B) (AID 2283773). Summed up:
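Gain-of-signal endpoint relative to DMSO: reporter transcript levels quantified by RT-PCR and capillary electrophoresis after 24 h compound exposure of HepG2 cells expressing a zebrafish ER2b-Gal4 chimera.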

Assay [7] deals with frog Estrogen Receptor (ESR2), gene 100174814. Nature of the assay: ATG_frER2_XSP1: Attagene TRANS-FACTORIAL Multi-Species (XSP1) HepG2 Assay for frog Estrogen Receptor (ESR2) (AID 2283774). Summed up:
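Transactivation of an exogenous receptor-Gal4 fusion is tracked in transfected HepG2 cells via induced reporter transcript levels. After 24 h treatment, RT-PCR with capillary electrophoresis quantifies signal gain over DMSO.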

The subject of assay [8] is frog Estrogen Receptor (ESR1), gene 398734. The assay is described as follows: ATG_frER1_XSP1: Attagene TRANS-FACTORIAL Multi-Species (XSP1) HepG2 Assay for frog Estrogen Receptor (ESR1) (AID 2283777). Summed up: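 Human hepatoma HepG2 cells carried transiently transfected multiplexed Gal4-driven reporters and were exposed to test chemicals for 24 hours. Transcripts were quantified by fluorescent RT-PCR with capillary electrophoresis, referenced to DMSO.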

Assay [9] concerns zebrafish Estrogen Receptor (ESR2A), gene 317734. Nature of the assay: ATG_zfER2a_XSP1: Attagene TRANS-FACTORIAL Multi-Species (XSP1) HepG2 Assay for zebrafish Estrogen Receptor (ESR2A) (AID 2283778). The method in brief: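 Cells were transfected, dosed for 24 h, then total RNA was isolated. After oligo(dT) reverse transcription, reporter sequences were amplified, FAM-labelled by primer extension, digested with HpaI and sized by capillary electrophoresis; DMSO served as baseline.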

Assay [10] has as its target chicken Estrogen Receptor (ESR1), ESR1 (gene 396099) (UniProt P06212). The assay is described as follows: ATG_chERa_XSP1: Attagene TRANS-FACTORIAL Multi-Species (XSP1) HepG2 Assay for chicken Estrogen Receptor (ESR1) (AID 2283779). The method in brief:
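Human liver HepG2, transient MRTU transfection (NR-Gal4 chimeras, GAL4-UAS reporters); 24 h compound exposure; 3 nM 6-alpha-fluorotestosterone in medium. Total RNA → RT-PCR → 6-FAM primer extension → HpaI → CE. Positive direction vs DMSO baseline.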

The subject of assay [11] is turtle Estrogen Receptor (ESR1), gene 101933533. Nature of the assay: ATG_trERa_XSP1: Attagene TRANS-FACTORIAL Multi-Species (XSP1) HepG2 Assay for turtle Estrogen Receptor (ESR1) (AID 2283781). The method in brief:
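Activity was taken as gain of reporter transcript over DMSO controls. HepG2 cells carrying GAL4-UAS-driven reporters were exposed for 24 h before RNA was extracted and reporter sequences were measured by fluorescence after capillary separation.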

Results filed as inconclusive are left out. More than one record can exist for a structure, and the calls need not agree. Active and inactive are the calls of the source. The calls were made as follows: active = hit-call score of the fitted dose curve at least 0.9, where 1 is the maximum; inconclusive = response in the unintended direction; inactive = score below 0.9.

Sequence of Luciferin 4-monooxygenase (Photinus pyralis) (P08659 whole entry, looked up): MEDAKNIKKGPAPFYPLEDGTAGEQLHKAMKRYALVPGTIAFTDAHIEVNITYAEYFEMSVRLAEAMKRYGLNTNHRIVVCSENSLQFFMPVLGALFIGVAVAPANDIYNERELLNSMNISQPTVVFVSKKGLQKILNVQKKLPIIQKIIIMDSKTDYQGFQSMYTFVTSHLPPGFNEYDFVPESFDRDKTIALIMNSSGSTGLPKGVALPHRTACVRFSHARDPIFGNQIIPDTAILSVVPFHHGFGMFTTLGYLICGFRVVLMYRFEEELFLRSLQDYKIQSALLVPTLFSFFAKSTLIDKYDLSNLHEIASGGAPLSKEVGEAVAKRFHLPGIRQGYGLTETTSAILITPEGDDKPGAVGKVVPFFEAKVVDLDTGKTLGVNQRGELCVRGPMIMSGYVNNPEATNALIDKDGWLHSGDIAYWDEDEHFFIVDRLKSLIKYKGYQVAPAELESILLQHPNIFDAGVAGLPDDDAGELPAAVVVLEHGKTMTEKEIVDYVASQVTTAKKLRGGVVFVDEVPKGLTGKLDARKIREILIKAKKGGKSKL
Sequence of chicken Estrogen Receptor (ESR1), ESR1 (gene 396099) (P06212 whole entry, looked up, the tested form may be a part): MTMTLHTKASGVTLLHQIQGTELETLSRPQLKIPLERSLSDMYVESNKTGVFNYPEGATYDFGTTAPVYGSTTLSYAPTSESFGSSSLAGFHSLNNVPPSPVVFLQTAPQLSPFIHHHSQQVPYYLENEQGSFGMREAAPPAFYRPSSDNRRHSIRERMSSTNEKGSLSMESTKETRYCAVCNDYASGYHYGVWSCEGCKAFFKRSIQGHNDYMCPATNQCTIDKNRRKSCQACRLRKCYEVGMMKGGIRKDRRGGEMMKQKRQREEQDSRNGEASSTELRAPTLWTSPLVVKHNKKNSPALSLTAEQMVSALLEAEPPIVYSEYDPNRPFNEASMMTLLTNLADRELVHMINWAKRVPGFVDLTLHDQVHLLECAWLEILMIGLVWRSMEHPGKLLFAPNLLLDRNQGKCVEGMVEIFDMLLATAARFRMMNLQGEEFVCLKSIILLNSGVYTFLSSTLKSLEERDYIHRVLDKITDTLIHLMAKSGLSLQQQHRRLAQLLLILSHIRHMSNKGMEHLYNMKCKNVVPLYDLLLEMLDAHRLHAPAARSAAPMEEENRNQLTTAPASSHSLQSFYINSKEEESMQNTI
Sequence of zebrafish Estrogen Receptor (ESR1), esr1 (gene 259252) (P57717 whole entry, looked up, the tested form may be a part): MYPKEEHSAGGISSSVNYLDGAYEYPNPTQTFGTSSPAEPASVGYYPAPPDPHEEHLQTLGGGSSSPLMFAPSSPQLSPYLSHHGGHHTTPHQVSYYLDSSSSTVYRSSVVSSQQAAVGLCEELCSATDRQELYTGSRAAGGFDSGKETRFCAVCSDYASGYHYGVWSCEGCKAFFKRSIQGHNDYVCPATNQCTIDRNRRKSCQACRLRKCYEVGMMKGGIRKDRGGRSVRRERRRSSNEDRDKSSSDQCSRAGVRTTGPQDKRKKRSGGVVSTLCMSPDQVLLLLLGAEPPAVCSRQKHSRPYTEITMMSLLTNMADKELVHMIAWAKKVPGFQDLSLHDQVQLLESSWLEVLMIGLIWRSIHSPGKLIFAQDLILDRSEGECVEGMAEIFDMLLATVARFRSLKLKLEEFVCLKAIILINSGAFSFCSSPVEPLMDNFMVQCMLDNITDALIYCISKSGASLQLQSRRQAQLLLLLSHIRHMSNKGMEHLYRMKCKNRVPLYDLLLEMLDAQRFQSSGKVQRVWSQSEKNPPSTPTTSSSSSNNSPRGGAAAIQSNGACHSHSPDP

On to `O=C(OCCCCCCOC(=O)c1ccccc1)c1ccccc1`, for which the AC50 was 74 µM (active) in assay [1] and 71.5 µM (active) in assay [2]. The call in assay [3] was inactive.

Regarding `CCCOC(=O)c1cc(O)c(O)c(O)c1`, the compound was classed as inactive in assay [4] and in [3]. Besides, the AC50 in assay [2] is 31.4 µM (active).

`C[C@]12CC[C@@H]3c4ccc(O)cc4CC[C@H]3[C@@H]1CCC2=O`: the AC50 was 0.0145 µM (active) in [5]; 0.00305 µM (active) in assay [6]; 0.00632 µM (active) in [7]; 71.6 µM (active) in assay [2]; 0.00311 µM (active) in assay [8]; 0.00383 µM (active) in assay [9]. In addition, the results for the AC50 in assay [10] and in [11] were 0.00508 µM (active) and 0.00309 µM (active), respectively. In addition, in assay [2], the result was inactive.

Take `CO[C@H]1/C=C/O[C@@]2(C)Oc3c(C)c(O)c4c(O)c(c(/C=N/N5CCN(C)CC5)c(O)c4c3C2=O)NC(=O)/C(C)=C\C=C\[C@H](C)[C@H](O)[C@@H](C)[C@@H](O)[C@@H](C)[C@H](OC(C)=O)[C@@H]1C`: the AC50 in assay [4] was 22.6 µM (active).

Consider `COc1ccc2cc(S(=O)(=O)N[C@H](CC(=O)N[C@H](Cc3ccc(CN4[C@H](C)CCC[C@@H]4C)cc3)C(=O)N(C)C(C)C)c3ccc4c(c3)OCO4)ccc2c1`, for which the results for the AC50 in assay [1], in assay [2] and in assay [3] were 9.68 µM (active), 9.32 µM (active) and 10.8 µM (active), respectively.

For the compound `CC1=CC(=O)/C(=C(/C)O)C(=O)O1`, the compound was classed as inactive in assay [1] and in assay [2].

Consider `Oc1ccccc1`, for which the outcome in assay [4], in assay [1], in assay [2] and in [3] was inactive.

For `O=C(O)Cc1cc(I)c(Oc2ccc(O)c(I)c2)c(I)c1`, in [4], the result was inactive. Also, the AC50 in [1] was 22 µM (active); in assay [2] it was 20.3 µM (active).

In the case of `CCCCCCCCCCCO`, the AC50 in [1] was 90.2 µM (active); in assay [2] it was 85 µM (active); in [3], 50 µM (active).

Regarding `Cc1cccc2ccccc12`, the call in [1], in assay [2] and in assay [3] was inactive.

Values taken from PubChem BioAssay (EPA / NIEHS).
